Sampled rows, rich in hits. Any-hit rate of the full collection: about 6.1%.
D1 PAM: Potentiators of Human D1 Dopamine Receptor: qHTS; D(1A) dopamine receptor (Homo sapiens), P21728; AID 504651, 2011; HEK293 TREx D1 cells, calcium flux, dopamine EC20 potentiation; potentiation, % at 10 µM; 360,000 tested, 0.036% active; in the data active = potentiation above about 30%
DRD3 antagonist: qHTS of D3 Dopamine Receptor Antagonist: qHTS. D(3) dopamine receptor (Homo sapiens), P35462. D3R cells, DiscoveRx beta-arrestin luminescence, antagonist mode; stronger effect = lower value. max response, negative = inhibition, %. 360,000 tested, 2.5% active. AID 652054, 2013; in the data active = max response below about -50%
Target sequence (P35462 whole entry, looked up): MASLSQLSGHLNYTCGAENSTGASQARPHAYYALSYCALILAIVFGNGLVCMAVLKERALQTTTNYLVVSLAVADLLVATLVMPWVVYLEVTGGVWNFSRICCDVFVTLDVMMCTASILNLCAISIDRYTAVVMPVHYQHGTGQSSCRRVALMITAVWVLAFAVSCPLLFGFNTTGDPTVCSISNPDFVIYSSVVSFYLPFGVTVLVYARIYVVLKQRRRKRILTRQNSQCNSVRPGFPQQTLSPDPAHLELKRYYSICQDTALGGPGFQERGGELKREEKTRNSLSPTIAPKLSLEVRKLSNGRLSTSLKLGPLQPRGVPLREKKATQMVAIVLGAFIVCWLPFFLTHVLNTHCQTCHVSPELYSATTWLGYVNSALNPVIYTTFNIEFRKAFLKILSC
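Cells expressing the human receptor were seeded at 1500 cells/well, incubated overnight at 37 degrees C in 5% CO2, then exposed to library compounds with dopamine controls for 90 minutes at 37 degrees C before luminescent detection.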
DRD3 agonist: qHTS of D3 Dopamine Receptor Agonist: qHTS; 410,000 tested, 0.58% active; D(3) dopamine receptor (Homo sapiens), P35462; max activation, %; D3R DiscoveRx beta-arrestin cells, luminescence, 90 min; in the data active = max activation above about 30%
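Agonist-mode cell screen: cells plated at 1500/well and incubated overnight at 37 °C, then exposed to library compounds for 90 min at 37 °C. Detection reagent was added for 30–60 min at room temperature, and luminescence was read.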
D1 antagonist: Antagonist of Human D 1 Dopamine Receptor: qHTS; HEK293 TREx D1 cells, calcium flux, dopamine EC80; stronger effect = lower value; D(1A) dopamine receptor (Homo sapiens), P21728; 360,000 tested, 3.2% active; AID 504652, 2011; activity change, negative = inhibition, % at 10 µM; in the data active = activity change below about -30%
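Tetracycline-induced HEK293 Trex D1 cells, force-coupled to calcium, dye-loaded; compounds added and read 180 s, then EC80 dopamine added and calcium flux tracked kinetically another 180 s.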
D1 ag: Allosteric Agonists of the Human D1 Dopamine Receptor: qHTS; D(1A) dopamine receptor (Homo sapiens), P21728; HEK293 T-REx D1 cells, calcium flux, agonist mode; activation, % at 2 µM; 360,000 tested, 1% active; in the data active = activation above about 30%
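Inducible HEK293 T-REx D1 cells, force-coupled to calcium signalling, were plated at 4000 cells/well with tetracycline and held overnight at 30 C. After no-wash calcium dye loading, compound-evoked calcium rise over 180 s flagged agonists.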
Hits are given with their value; - = inactive; ? = inconclusive; . = no result shown.

SMILES | D1 PAM | DRD3 antagonist | DRD3 agonist | D1 antagonist | D1 ag
COc1ccc(OC)c(-c2cc(C(=O)NCc3cccs3)no2)c1 | - | -96 | - | - | -
CCOC(=O)c1sc(NC(=O)c2cc(-c3ccc(F)cc3)on2)c(C(=O)OCC)c1C | - | . | - | - | -
O=C(O)CSc1cc(NS(=O)(=O)c2ccc(Cl)cc2)c2ccccc2c1O | - | - | - | - | -
Cc1ccc(SC(C)C(=O)Nc2ccc(S(=O)(=O)N3CCOCC3)cc2)cc1 (stereo unspecified) | - | - | - | - | 45.5
O=C(N/N=C/c1cc(Br)ccc1O)C(=O)Nc1ccccc1OC(F)(F)C(F)F | - | - | 49 | - | -
COc1ccc(CCNC(=O)Cn2c(-c3ccc(F)cc3)cc(C(C)=O)c2C)cc1OC | - | . | - | - | -
COc1ccc(OC)c(NC(=O)CCN2CCN(c3ccccc3OC)CC2)c1 | - | -84.5 | - | -63.7 | -
O=C(CSc1n[nH]c(-c2ccncc2)n1)c1cccc([N+](=O)[O-])c1 | - | -69 | - | - | -
CCc1ccc(Nc2cc(=O)n(C3CCCCC3)c(=O)[nH]2)cc1 | - | ? | - | -35.3 | 34.3
O=C(Nc1ccc(S(=O)(=O)NC2=NCCCCC2)cc1)c1ccc(Cl)c([N+](=O)[O-])c1 | . | - | - | . | .
CCOC(=O)c1c(C)oc2ncnc(N3CCN(c4ccccc4OC)CC3)c12 | - | . | - | - | -
O=[N+]([O-])c1ccc(Sc2cccc[n+]2[O-])c2nonc12 | - | -116.0 | - | - | -
Cc1ccc(-c2cc(Cc3ccc(F)cc3)c(=O)[nH]n2)cc1 | - | - | - | -47.3 | -
Cc1ccc(C)c(OCC(=O)Nc2ccc(S(=O)(=O)Nc3onc(C)c3C)cc2)c1C | - | . | - | - | -
COc1cccc(Cn2c(=O)n(-c3cccc(Cl)c3)c(=O)c3c4c(sc32)CN(C(C)=O)CC4)c1 | - | . | - | - | -
O=S(=O)(c1ccccc1)c1nnn2c1nc(Nc1ccccc1)c1cc(Cl)ccc12 | - | . | - | - | -
CCOC(=O)c1sc2ccccc2c1OC(=O)c1ccc(C)cc1 | - | - | 35 | - | -
Cc1nn2cc(-c3ccccc3)nc2[nH]c1=O | - | - | - | - | -
CCOc1ccc(C(=O)c2oc3ccccc3c2NC(=O)Cc2coc3ccc(CC)cc23)cc1 | - | . | - | - | -
O=C(CCN1CCN(c2ccccc2)CC1)Nc1nccs1 | - | -64 | - | - | -
Cc1sc2c(c1C)c(=O)n(-c1ccc(Cl)cc1)c(=O)n2Cc1cc(=O)n2ccccc2n1 | - | -55 | - | - | -
C/C(=N\NC(N)=O)c1cccc(Cl)c1 | - | - | - | - | -
C=C(C)CC1Nc2ccccc2NC1CC(=C)C (stereo unspecified) | - | - | - | -62 | -
CC(C)/C=C/C(=O)N1CCCC(N2CCN(c3ccccc3F)CC2)C1 (stereo unspecified) | - | - | - | -45.9 | -
COc1ccc(N2CCN(CCCNC(=O)C3(S(=O)(=O)c4ccc(Cl)cc4)CC3)CC2)cc1 | - | - | - | - | -
SMILES | D1 PAM | DRD3 antagonist | DRD3 agonist | D1 antagonist | D1 ag
O=C(c1cccs1)c1cn(CCOc2ccc(F)cc2)c2ccccc12 | - | . | - | - | 35
Oc1ccc(CN2CCc3ccccc3C2)c2cccnc12 | - | -114 | - | - | -
CCc1ccc(-c2[nH]c3c(c2-c2sc(C)c(C(=O)OC)c2O)c(=O)n(C)c(=O)n3C)cc1 | - | . | - | - | -
CNS(=O)(=O)c1cnccc1N1CCN(c2cccc(Cl)c2)CC1 | - | - | - | -31 | -
COc1ccc(Nc2nc(N3CCCCC3)nc(N3CCCCC3)n2)c(OC)c1 | - | - | - | - | -
Cc1ccc(CCNC(=O)C2CC(=O)N(C3CCCCC3)C2)cc1 (stereo unspecified) | - | - | - | - | -
CC(=O)c1cccc(NC(=O)c2ccc(OC3CSC3)cc2)c1 | - | - | - | - | -
